Compound activity (PubChem BioAssay)
Shiga inhibitor: A qHTS for Small Molecule Inhibitors of Shiga Toxin. Vero cells, Shiga toxin protein synthesis inhibition reporter. inhibition, % at 38.7 µM. 290,000 compounds, 9.2% hits; in the data active = inhibition mostly above about 28%, no sharp cut-off; inactive = mostly below about 43%; note: 0% is about no effect
Pf growth 48h: Primary qHTS for delayed death inhibitors of the malarial parasite plastid, 48 hour incubation | P. falciparum luciferase growth in erythrocytes, 48 h | Potency, µM (highest dose often 28.7 µM), inactives show at the top dose activity change, negative = inhibition, actives largely listed as inhibitors | 310,000 compounds, 5.9% hits | AID 504832, 2011; note: potency is the fitted concentration of half-maximal effect; % is set by controls: 0 for no effect and ±100 for the full control effect
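Firefly luciferase activity from engineered P. falciparum reports growth; inhibitors lower the luminescent signal. Cultures contained 2% hematocrit erythrocytes at 0.1% final parasitemia.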
Cycloheximide cs: Cycloheximide Counterscreen for Small Molecule Inhibitors of Shiga Toxin; max response, %; 300,000 compounds, 12% hits; cell reporter, cycloheximide protein synthesis inhibition counterscreen; in the data active = max response mostly above about 13%, no sharp cut-off; inactive = mostly below about 14%; note: read at 38.3 µM for the half of the compounds with a filed dose; 0% is about no effect
Pf growth 96h: Primary qHTS for delayed death inhibitors of the malarial parasite plastid, 96 hour incubation; P. falciparum luciferase reporter growth, 96 h; Potency, µM (highest dose often 28.7 µM), for the others: at the highest dose activity change, negative = inhibition, most hits filed as inhibitors; 320,000 compounds, 6.9% hits; AID 504834, 2011; note: potency is the fitted concentration of half-maximal effect; % is set by controls: 0 for no effect and ±100 for the full control effect
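Readout is luminescence from an integrated firefly luciferase in P. falciparum. Red cells, 2% hematocrit and 0.05% parasitemia final, were cultured with compound through two parasite generations (96 hours) at 37 C, 5% CO2.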
NS1 inh: qHTS Assay for Inhibitors of Influenza NS1 Protein Function; Potency, µM (series often up to 46.1 µM), inactives show at the highest dose activity, positive = more growth; AID 2326, 2010; 270,000 compounds, 0.4% hits; calls by dose curve; note: potency is the fitted concentration of half-maximal effect; actives are rising curves; nearly all actives have a fitted effect of over 50% in size
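Recovery from NS1-induced slow growth read by OD600 in budding yeast switched to galactose assay medium (pH 6.0, -URA) at 1:100 dilution. Compound 23 nl per well; the matching strain lacking NS1 serves as control.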
FBPA Giardia inh: qHTS Assay for Inhibitors of Fructose-1,6-bisphosphate Aldolase from Giardia Lamblia. 290,000 compounds, 0.71% hits. A8B2U2. Potency, µM (titrated, usually from 59.6 µM), for inactives: at the highest dose activity, negative = inhibition, usual class: inhibitors. purified Giardia FBPA; note: potency is the fitted concentration of half-maximal effect; % is set by controls: 0 for no effect and ±100 for the full control effect; nearly all actives have a fitted effect of over 55% in size
Target sequence (A8B2U2 whole entry, looked up): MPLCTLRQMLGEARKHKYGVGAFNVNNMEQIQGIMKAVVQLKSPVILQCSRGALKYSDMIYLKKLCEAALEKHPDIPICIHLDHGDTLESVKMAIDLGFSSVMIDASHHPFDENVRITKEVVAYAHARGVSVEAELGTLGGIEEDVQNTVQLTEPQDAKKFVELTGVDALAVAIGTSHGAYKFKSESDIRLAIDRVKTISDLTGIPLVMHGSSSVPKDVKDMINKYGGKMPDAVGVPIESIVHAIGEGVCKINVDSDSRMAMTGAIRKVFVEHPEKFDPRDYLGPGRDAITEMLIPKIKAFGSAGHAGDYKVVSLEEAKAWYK
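Giardia FBPA (40 nM reagent) was preincubated 10 min at RT with compound (up to 57.5 uM final), then substrate plus GAPDH/TPI/NAD/arsenate coupling system with diaphorase/resazurin was added; resorufin fluorescence (525/598 nm) was read after 20 min.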
An asterisk follows results filed as active; [ ] = remark or other dose. In the library only some 21% were active in any assay of this set; here they are far more common. Unless noted, calls come from the whole dose curve; as a rule, active = well fitted curve in the direction sought with a large enough effect; inconclusive = small, poorly fitted or top-dose-only effect, or another doubt; inactive = no such curve, though single readings can be large; an effect the other way counts as inactive or inconclusive.

Results for O=C(N/N=C/c1cccc([N+](=O)[O-])c1)c1cccs1 ?
Shiga inhibitor: 34; Pf growth 48h: 90%; Cycloheximide cs: 26*; Pf growth 96h: 398%; NS1 inh: 9%; FBPA Giardia inh: -9%

How did Cc1ccc(C)c(N2CCN(C(=O)Nc3ccc4c(c3)N(C)C(=O)CS4)CC2)c1 do in these assays?
Shiga inhibitor: 7; Pf growth 48h: inconclusive; Cycloheximide cs: -2; Pf growth 96h: 35%; FBPA Giardia inh: 5%

How did Cc1cccn2c(=O)c(C(=O)NC3CCCCC3C)c(O)nc12 (stereo not drawn) do in these assays?
Pf growth 48h: 13µM*; Pf growth 96h: inconclusive

What do the screens show for `Cc1ccccc1N1CCN(C(=O)c2ccc(Oc3ccc(C(F)(F)F)cn3)cc2)CC1`?
Shiga inhibitor: -3; Pf growth 48h: 9.3µM*; Cycloheximide cs: -3; Pf growth 96h: 13µM*; NS1 inh: 5%; FBPA Giardia inh: -2%

How did NC(=O)c1ccccc1NC(=O)CCn1c(=S)oc2ccccc21 do in these assays?
Shiga inhibitor: -6; Pf growth 48h: 29%; Cycloheximide cs: -6; Pf growth 96h: inconclusive; NS1 inh: -1%; FBPA Giardia inh: 3%

How did Cc1ccccc1Nc1c(-c2ccc(N3CCOCC3)cc2)nc2cnccn12 do in these assays?
Shiga inhibitor: 73; Pf growth 48h: -11%; Cycloheximide cs: 25*; Pf growth 96h: -21%; NS1 inh: 5%; FBPA Giardia inh: -2%

What do the screens show for `Cc1cccc(/C=N/NC(=O)c2ccc3c(c2)OCCO3)c1O`?
Shiga inhibitor: 55*; Pf growth 48h: 0%; Cycloheximide cs: 14; Pf growth 96h: inconclusive; NS1 inh: -73%

How did N#CC1=C(N)NC(SCC(=O)c2ccc(Br)cc2)=C(C#N)C12CCCCC2 do in these assays?
Shiga inhibitor: 14; Pf growth 48h: inconclusive; Cycloheximide cs: -4; Pf growth 96h: 15µM*; NS1 inh: -7%; FBPA Giardia inh: -15%

How did CC(=O)Nc1ccc(-c2csc(NC(=O)c3ccc(C)o3)n2)cc1 do in these assays?
Shiga inhibitor: 11; Cycloheximide cs: -3; Pf growth 96h: 9.3µM*; NS1 inh: 0%; FBPA Giardia inh: -8%

How did COc1ccc(CCNC(=O)c2cc(-c3ccccc3O)n[nH]2)cc1OC do in these assays?
Shiga inhibitor: 3; Pf growth 48h: 13µM*; Cycloheximide cs: 5; Pf growth 96h: 3%[5.75 µM]; NS1 inh: 4%; FBPA Giardia inh: 12%

How did O=C(c1cnccn1)N1CCC2(CC1)CCN(c1ccccc1)CC2 do in these assays?
FBPA Giardia inh: 5%

What do the screens show for `Cc1nc2ccc(S(=O)(=O)N3CCN(S(=O)(=O)c4c(F)cccc4F)CC3)cc2s1`?
Shiga inhibitor: -6; Cycloheximide cs: -11

What do the screens show for `O=[N+]([O-])c1ccc(Cc2nnc(-c3ccc(F)cc3)o2)cc1`?
Shiga inhibitor: 75*; Pf growth 48h: 114%; Cycloheximide cs: 33*; Pf growth 96h: 29%; FBPA Giardia inh: -1%

Results for CC12CCC(=O)N1C(C(=O)N1CCN(S(=O)(=O)c3ccc(F)c(F)c3)CC1)CS2 (stereo not drawn) ?
Pf growth 48h: inconclusive; Pf growth 96h: 26%

How did O=C(CC(Nc1ccc(Cl)cc1Cl)C(=O)O)c1ccccc1 (stereo not drawn) do in these assays?
Shiga inhibitor: 155*; Pf growth 48h: 242%; Cycloheximide cs: 65*; Pf growth 96h: 308%; NS1 inh: -2%; FBPA Giardia inh: 3%

What do the screens show for `CCc1noc(C)c1C(=O)N1CCN(S(=O)(=O)c2cccs2)CC1`?
Pf growth 48h: -3%; Pf growth 96h: 14%

How did CN(C)S(=O)(=O)c1ccc(NC(=O)c2c(F)cccc2Cl)cc1 do in these assays?
Shiga inhibitor: -13; Pf growth 48h: 2%; Cycloheximide cs: -3; Pf growth 96h: 19%; NS1 inh: 1%; FBPA Giardia inh: -8%

What do the screens show for `CCCCn1c(=N)n(CC(O)COc2ccc(C)cc2)c2ccccc21` (stereo not drawn)?
Shiga inhibitor: -12; Pf growth 48h: 2.3µM*; Cycloheximide cs: -5; NS1 inh: -11%; FBPA Giardia inh: -13%

What do the screens show for `CN(C(=O)CSc1nc2c(c(=O)[nH]1)CCC2)c1ccccc1`?
Shiga inhibitor: 36; Pf growth 48h: 33%; Cycloheximide cs: 5; Pf growth 96h: -22%; FBPA Giardia inh: -9%

How did O=C(C1Cc2ccccc2CN1S(=O)(=O)c1ccc(F)cc1)N1CCCCC1 (stereo not drawn) do in these assays?
Shiga inhibitor: 14; Pf growth 48h: -16%; Cycloheximide cs: -2; NS1 inh: -49%; FBPA Giardia inh: 1%

How did Cc1cc(=O)n2[nH]c(C)c(-c3ccc(Cl)cc3)c2n1 do in these assays?
Shiga inhibitor: 2; Pf growth 48h: inconclusive; Cycloheximide cs: 1; Pf growth 96h: -68%; NS1 inh: 5%; FBPA Giardia inh: -13%

Results for Cc1cc(C)n(-c2nc3ccccc3c(=O)n2OCC(=O)Nc2c(C)cccc2C)n1 ?
Shiga inhibitor: 3; Pf growth 48h: inconclusive; Cycloheximide cs: 1; Pf growth 96h: 13µM*; NS1 inh: -8%; FBPA Giardia inh: 2%

How did COc1ccc(OC)c(NS(=O)(=O)c2c(C(=O)N3CCCCCC3)c(C)n(C)c2C)c1 do in these assays?
Shiga inhibitor: -13; Pf growth 48h: -28%; Cycloheximide cs: -2; Pf growth 96h: 37%; NS1 inh: 13%; FBPA Giardia inh: -12%

How did CCCN(CCC)c1ccc(/C=C/c2ccc3cc(OCC)ccc3n2)cc1 do in these assays?
Shiga inhibitor: 71*; Pf growth 48h: inconclusive; Cycloheximide cs: 34*; Pf growth 96h: -27%; NS1 inh: 8%; FBPA Giardia inh: -20%

What do the screens show for `COc1ccc(OC)c(/C=C/C(=O)Nc2cccc(S(=O)(=O)NC3=NCCCCC3)c2)c1`?
Pf growth 48h: 10µM*; Pf growth 96h: inconclusive

What do the screens show for `CC[N+]1(CC)CC2CCC(C)(C1)C2(C)C` (stereo not drawn)?
Shiga inhibitor: -6; Pf growth 48h: -8%; Cycloheximide cs: -4; Pf growth 96h: -73%; FBPA Giardia inh: 11%

How did CCCCCC/C=C/c1ccc(OC)c(C2C3C=CCC(C)C3C(=O)N2Cc2ccccc2)c1 (stereo not drawn) do in these assays?
Shiga inhibitor: 1; Cycloheximide cs: -6; FBPA Giardia inh: 1%

Results for Cn1ncc(Cl)c(Oc2ccccc2)c1=O ?
Shiga inhibitor: -11; Pf growth 48h: 6%; Cycloheximide cs: 11; Pf growth 96h: 239%; NS1 inh: -34%; FBPA Giardia inh: 4%

What do the screens show for `Cc1cn([C@H]2C[C@H](N=[N+]=[N-])[C@H](CO)O2)c(=O)[nH]c1=O`?
Pf growth 48h: -6%; Pf growth 96h: 10%; NS1 inh: -4%

What do the screens show for `Cc1ccc(-c2csc(Nc3ccccn3)n2)cc1`?
Pf growth 48h: -25%; Cycloheximide cs: 35*; Pf growth 96h: inconclusive; NS1 inh: -25%; FBPA Giardia inh: 5%
